# Rows were chosen to be rich in hits. Some 21% of all compounds tested hit in one or more screens of this group.
# ClpP mod: qHTS Assay for Activators of ClpP | ATP-dependent Clp protease proteolytic subunit (Bacillus subtilis (strain 168)), P80244 | Potency, µM (doses to about 57.5 µM) | AID 651965, 2013 | 340,000 tested, 1.9% active | purified B. subtilis ClpP, FRET peptide cleavage, 20 min; active = well fitted falling curve with a large enough effect; inconclusive = small, poorly fitted or top-dose-only effect; inactive = no such curve, though single readings can be large or run the other way; also: the source files actives as falling curves though it sought activators and does not explain the sign; nearly all actives have a fitted effect of over 65% in size
# Target sequence (P80244 whole entry, looked up): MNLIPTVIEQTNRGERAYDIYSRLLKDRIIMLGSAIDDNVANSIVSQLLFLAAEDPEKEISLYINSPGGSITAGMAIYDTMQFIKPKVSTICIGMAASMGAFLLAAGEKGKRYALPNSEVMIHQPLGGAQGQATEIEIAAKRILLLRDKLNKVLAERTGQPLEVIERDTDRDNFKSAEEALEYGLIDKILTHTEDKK
#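 Buffer: 100 mM Tris/HCl pH8, 100 mM KCl, 0.05% low protease BSA, 2.5% glycerol, 0.01% Tween-20. ClpP 10 microg/mL final; 20 min RT; delta FRET normalized to ADEP and DMSO controls.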
# DT40 TDP1 no CPT: qHTS for Inhibitors of human tyrosyl-DNA phosphodiesterase 1 (TDP1): qHTS in cells in absence of CPT; Potency, µM (doses to about 46.2 µM), most hits filed as inhibitors; AID 686978, 2013; 420,000 tested, 15% active; DT40 Tdp1-/- hTDP1 cells, no CPT, ATP luminescence, 48 h; also: nearly all actives have a fitted effect of over 55% in size
#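 Chicken DT40 Tdp1-/- cells complemented with human TDP1, screened without camptothecin (DMSO vehicle only), 400 cells/well. Compounds pin-transferred, cells incubated at 37 °C for at least 48 hr. Growth read as ATP-dependent luminescence (CellTiter-Glo, 30 min at RT).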
# IL-1B inflam inh: blocks inflammasome-driven IL-1 beta release; THP-1 LPS/ATP IL-1B secretion, AlphaLISA, 16 h; stronger effect = lower value; activity change, % at 57.5 µM; 360,000 tested, 4.7% active; in the data active = activity change below about -50%; inconclusive = mostly about -30% to -49%
#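 THP-1 cells pretreated 1 hr with compounds (up to 57.5 uM final), then stimulated with LPS (250 ng/mL final) plus ATP (1.25 mM final); secreted IL-1B measured by AlphaLISA after 16 hr, decreased signal indicating inhibition.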
# TDP1 cell CPT: growth inhibition of DT40 Tdp1-/-;hTDP1 cells with camptothecin (screen for TDP1 inhibitors); 420,000 tested, 12% active; Potency, µM (top dose mostly 46.2 µM), actives largely listed as inhibitors; chicken DT40 Tdp1-/-;hTDP1 cells + 20 nM CPT, ATP luminescence, 48 h; AID 686979; also: nearly all actives have a fitted effect of over 55% in size
#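 Chicken DT40 Tdp1-/- cells complemented with human TDP1, 400 cells/well, exposed to compounds plus 20 nM camptothecin for at least 48 h at 37 C; viability read as ATP content by CellTiter-Glo luminescence.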
# D3 ag: agonists of human D3 dopamine receptor. P35462. D3R DiscoveRx beta-arrestin cells, luminescence, 90 min. max activation, %. 410,000 tested, 0.58% active; in the data active = max activation above about 30%
# Target sequence (P35462 whole entry, looked up): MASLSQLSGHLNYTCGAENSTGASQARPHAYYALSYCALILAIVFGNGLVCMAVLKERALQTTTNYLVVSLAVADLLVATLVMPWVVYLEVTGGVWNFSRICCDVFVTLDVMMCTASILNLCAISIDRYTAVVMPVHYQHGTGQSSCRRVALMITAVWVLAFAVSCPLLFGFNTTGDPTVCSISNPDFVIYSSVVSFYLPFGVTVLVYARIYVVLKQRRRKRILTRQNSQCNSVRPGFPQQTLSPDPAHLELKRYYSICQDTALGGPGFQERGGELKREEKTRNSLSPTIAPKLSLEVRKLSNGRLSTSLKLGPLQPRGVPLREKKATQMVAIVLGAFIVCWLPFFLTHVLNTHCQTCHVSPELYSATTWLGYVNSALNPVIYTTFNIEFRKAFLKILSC
#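 Agonist-mode cell screen: cells plated at 1500/well and incubated overnight at 37 °C, then exposed to library compounds for 90 min at 37 °C. Detection reagent was added for 30–60 min at room temperature, and luminescence was read.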
# D3 antag: blocks the human D3 dopamine receptor. D3R cells, DiscoveRx beta-arrestin luminescence, antagonist mode; stronger effect = lower value. max response, negative = inhibition, %. P35462. 360,000 tested, 2.5% active; in the data active = max response below about -50%; inconclusive = no clear call, values can overlap the other calls
#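 Cells plated overnight at 1500 cells/well, then exposed to library compounds with dopamine controls for 90 minutes at 37 degrees C. DiscoveRx reagent added for 30–60 minutes at room temperature; luminescence read, quantitative HTS format.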
# Hits are given with their value; – = inactive; ? = inconclusive; · = not tested or not shown; [ ] = dose if it differs, or a comment. Unless noted, calls follow the shape of the dose curve; as a rule, active = well fitted inhibition curve with a large enough effect; inconclusive = small, poorly fitted or top-dose-only effect; inactive = flat fitted curve, though single readings scatter.
SMILES,ClpP mod,DT40 TDP1 no CPT,IL-1B inflam inh,TDP1 cell CPT,D3 ag,D3 antag
CCCN1CNc2c(c(=O)[nH]c(=S)n2CCc2c(OC)cccc2OC)C1,–,–,·,–,·,·
Cc1ccc(S(=O)(=O)Nc2cccc(-c3ccc(N4CCCCCC4)nn3)c2)cc1C,–,23µM,–,?,–,–
Cc1nnc(SCC(=O)N(CC(C)C)c2c(N)n(Cc3ccccc3)c(=O)[nH]c2=O)n1N,–,–,–,–,–,–
CC1=Nc2ccc(C)c3nc(C)cc(c23)N1c1ccc(C)cc1,–,16µM,–,?,–,–
CCOC(=O)c1cn2nc(Oc3ccc(OC)cc3)ccc2n1,–,6.5µM,–,?,–,–
COc1ccc(C(NC(=O)c2ccco2)c2ccc(OC)c(OC)c2)cc1 (centres undefined),–,–,–,–,–,–
C=C(C)Cn1c(CCn2c3ccccc3c3ccccc32)n[nH]c1=S,–,5.8µM,–,9.2µM,–,?
CC(=O)N1CCc2c(sc(NC(=O)c3ccc([N+](=O)[O-])o3)c2C(N)=O)C1,–,7.3µM,-80,3.7µM,–,-91
COc1cccc(/C=C/C(=O)N2CCN(c3ccccn3)CC2)c1,–,–,–,–,–,–
N#Cc1ccc(OCCOCCNC2CCCC2)cc1,·,–,–,–,–,-50
O=C(C=C1NCCN1)c1ccccc1,–,–,–,–,–,–
COc1ccc(C(=O)Nc2ccc(C)c(S(=O)(=O)N3CCOCC3)c2)cc1S(=O)(=O)N1CCCC1,–,?,–,21µM,–,–
CCCN1CCN(CCCNC(=O)Cn2c(-c3cccs3)cc3ccccc32)CC1,35µM,?,·,?,–,·
CC(C)(C)n1nnnc1C(c1ccccc1)N1CCN(c2c(Cl)cncc2Cl)CC1 (centres undefined),–,16µM,–,?,–,–
Cc1cnc(-n2ncc(C(=O)N(CCO)C(C)C)c2-c2cccs2)nc1-c1ccc(F)cc1,·,?,·,–,·,·
CCCCN1C(=O)C(CC(=O)NCCCN(C)C)CC(C(=O)N(C)C)=C1C (centres undefined),–,–,–,–,–,–
CC(=O)Cn1ncc(Br)c(Br)c1=O,·,5.2µM,-96,5.8µM,–,?
Cn1cccc1/C=C1\SC(=O)N(c2ccccc2)C1=O,–,?,–,–,–,–
COc1ccccc1CN1CC[C@@]2(CCCN(C(=O)c3ccncc3)C2)C1,·,–,·,–,·,·
CC1(C)C[C@H](O)[C@]2(CO)CC[C@]3(C)C(=CCC4[C@@]5(C)CC[C@H](O)C(C)(C)C5CC[C@]43C)[C@@H]2C1 (some centres undefined),–,?,–,?,–,–
O=c1oc2cc(O)ccc2cc1-c1ccc2c(c1)OCCO2,·,–[9.04 µM],·,–[9.04 µM],·,·
O=C(c1ccc(F)cc1)N1CCN2C(=O)c3ccccc3C12c1ccc(Cl)cc1 (centres undefined),·,?,–,?,–,–
COc1ccc2c(c1)O[C@@H]1c3ccc(OC)cc3OCC21 (some centres undefined),·,–,·,–,·,·
O=C1CCCN1CCC(=O)N1CCCC(CO)(Cc2ccccc2)C1 (centres undefined),–,–,–,–,–,–
OCC1OC(n2cnc3c(/C=C(\O)c4ccccc4)ncnc32)C(O)C1O (centres undefined),–,1.5µM,–,1.3µM,–,–
SMILES,ClpP mod,DT40 TDP1 no CPT,IL-1B inflam inh,TDP1 cell CPT,D3 ag,D3 antag
Cc1ccccc1NC(=O)c1c(NC(=O)C(F)(F)F)sc2c1CCCCC2,–,2.9µM,·,3.7µM,–,·
COc1cc(OC)c(/C=N/NC(=O)c2ccc(NC(C)=O)cc2)cc1Br,·,–,–,–,–,–
CC1=NN(C(=O)c2csc(C)c2C)C(O)(C(F)(F)F)C1 (centres undefined),–,0.92µM,–,0.65µM,–,–
Cc1occc1C(=O)N1CCN(c2ccc([N+](=O)[O-])cc2)CC1,–,?,–,?,–,–
C[C@]12c3[nH]c4ccc(Cl)cc4c3CCN1C(=O)[C@@H](CC(=O)NCC13CC4CC(CC(C4)C1)C3)C[C@@H]2C(=O)N1CCCCC1,–,16.4µM,-60.2,16.4µM,–,–
Cc1oc2ccc(O)cc2c1C(=O)c1ccc([N+](=O)[O-])cc1,–,13µM,?,21µM,–,–
Cc1ccc2c(COC(=O)C34CC5CC(CC(C5)C3)C4)cc(=O)oc2c1,–,?,–,?,–,–
CC1(C)CCC(C)(C)c2cc(NC(=O)c3ccc(C(=O)O)cc3)ccc21,·,?,·,?,–,·
CCOc1ccccc1NC(=O)C1CCN(S(=O)(=O)c2ccc3c(c2)CC(C)N3C(C)=O)CC1 (centres undefined),–,?,·,?,–,·
O=C(Nc1ccccc1Cl)c1cc(C2CCCCN2C(=O)CCc2ccccc2)on1 (centres undefined),–,?,–,?,–,–
CCOc1ccc(-c2cc3nc(C4CCN(C(=O)OC(C)(C)C)CC4)c(C(=O)Nc4cccc(Cl)c4C)cn3n2)cc1,–,15µM,·,18µM,–,·
COc1cc2nc3n(c(=O)c2cc1OC)-c1ncccc1C(=O)NC3Cc1ccccc1 (centres undefined),–,–,–,–,–,–
CC(=O)Nc1ccc(Oc2nc(-c3ccccn3)nc3ccccc23)cc1,–,?,-94,?,–,–
CC(C)Cn1cnc2c(SCCc3ccccc3)nc(N)nc21,·,?,–,?,–,–
S=c1[nH]nc(-c2ccccn2)n1/N=C/c1ccc(Br)s1,–,–,–,–,–,-56
CCOC(=O)C(=CNc1ccc(C(F)(F)F)cc1Cl)C(=O)OCC,·,?,–,–,–,–
Cc1cc(NC(=S)NC(=O)/C=C/c2ccc(S(=O)(=O)N3CCOCC3)cc2)ccc1Br,·,14.6µM,-87.8,?,–,–
Cc1ccc(Oc2cc(NC(=O)CCCn3nc([N+](=O)[O-])c(Cl)c3C)cc([N+](=O)[O-])c2)cc1,–,23µM,–,21µM,–,–
Cc1ccc2[nH]c(=O)c(CN(Cc3ccccc3)Cc3nnnn3C3CCCC3)cc2c1,–,?,-72,21µM,–,–
CC1CCCN(CCCOc2ccc(Br)cc2Cl)C1 (centres undefined),·,?,-90,?,–,-77
CCCCCCSc1ccc(-c2nc3ccc(Cl)cn3c2NC2CCCCC2)cc1,–,?,–,26µM,–,–
CCn1c2ccccc2c2cc(N=C3SC(CC(=O)Nc4ccccc4OC)C(=O)N3C)ccc21 (centres undefined),–,26µM,–,?,–,–
Cc1ccccc1N=Nc1ccc(O)c2ncccc12,–,1.6µM,–,2.6µM,–,-117
